The campaign covered roughly 360,000 compounds. About 7,500 (2.1%) were called active. Entries that show only a call come without a potency. About 8% were inconclusive and are not listed. The full list was thinned out, with actives kept by preference. A number with no mark means an inactive call. Calls follow the shape of the dose curve; as a rule, active = well fitted cell-killing curve with a large enough effect; inconclusive = small, poorly fitted or top-dose-only effect, or effect the other way, or another doubt; inactive = no such curve, though single readings can be large or run the other way.
Potency is read from the fitted curve at half-maximal effect.

The assay can be described thus: qHTS for induction of synthetic lethality in tumor cells producing 2HG: qHTS for the HT-1080-IDH1KD cell line. The settings on record: HT-1080 IDH1 knockdown viability, ATP luminescence, 48 h; series mostly up to 46.1 µM. In short, it runs like this:
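HT-1080-IDH1KD cells (IDH1 knocked down), 750/well in RPMI with 5% FBS, treated with compound 48 h at 37 degrees C. Viability by CellTiter-Glo luminescence, normalised to DMSO and no-cell wells; concentration-response curves classed.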
On the technique in general: Quantitative high-throughput screening tests each substance at several concentrations.
For `COc1ccc2c(CC(=O)N3CCc4cc(OC)c(OC)cc4C3)coc2c1`, the Potency entry was “inactive”. On the same count and under the same terms, in the case of `CC[C@H]1CN2CCc3cc(OC)c(OC)cc3[C@@H]2C[C@@H]1C[C@H]1NCCc2cc(OC)c(OC)cc21` it was 0.13 µM (active).

In the case of `NC1=CC(=O)C(=O)c2cccnc21`, the Potency is 11.6 µM (active). On the same count and under the same terms, the value for `Cc1cc(=O)c2ccc(NC(=O)c3ccccc3)cc2[nH]1` was “inactive”; that for `CCCSc1nc(NCc2ccco2)c2c3c(sc2n1)COC(C)(CC)C3` (stereo unspecified) was “inactive”. On the same count and under the same terms, in the case of `O=C(O)CSc1nnc(-c2ccc3c(c2)OCO3)n1-c1ccccc1` it was “inactive”. The same measure, in the same setting: the value for `CC(C)NC(=O)C1(C)CCCCN1Cc1cccc(C(F)(F)F)c1` (stereo unspecified) was “inactive”.

Consider `CC1(c2cccc(Br)c2)NC(=O)N(CC(=O)NCCC2=CCCCC2)C1=O` (stereo unspecified), for which the Potency result was “inactive”. The same measure, in the same setting: the value for `O=C(OCc1cn([C@H]2C[C@H](c3ccccc3)N(C(=O)c3cccs3)C[C@@H]2O)nn1)c1ccccc1` was “inactive”; that for `COC(=O)C1(C(=O)OC)C[C@H](c2ccccc2)N(Cc2ccccc2OC)[C@@H]1c1ccccc1` was “inactive”. Same read-out and setting: the value for `COc1ccccc1Cc1c(-c2ccc(Cl)cc2)nc2c3ccccc3ccn12` was “inactive”; that for `CC(=O)Nc1ccc(C=Cc2ccc([N+](=O)[O-])cc2)cc1` was “inactive”; that for `O=C(/C=C/c1ccc([N+](=O)[O-])o1)NNC(=O)c1ccc(F)cc1` was 2.59 µM (active). For the molecule `C=CCn1c(CC(=O)Nc2cccc(OC)c2)nnc1SCC(=O)NC1CCCCC1`, the Potency result was “inactive”. For the molecule `CC1(C)C2CCC1(C)C(OC(=O)c1ccc(O)cc1)C2` (stereo unspecified), the Potency result was “inactive”.

Take `Oc1ccccc1N1CCN(C(=S)NCc2ccccc2)CC1`: the Potency result is “inactive”. Same read-out and setting: in the case of `O=S1(=O)CC(N2CCN(Cc3ccccc3F)CC2)CN1Cc1cn(Cc2cccc(C(F)(F)F)c2)nn1` (stereo unspecified) it was “inactive”; in that of `CC1(Oc2ccc(Cl)cc2)CCN(Cc2csc3ccccc23)C1` (stereo unspecified), “inactive”; in that of `O=C(O)CCn1cc(/C=C/C(=O)c2ccc(Cl)cc2)c(-c2cccc(Br)c2)n1`, 23.1 µM (active).

As to `C=CCNc1cnn(-c2ccc(C)cc2)c(=O)c1Cl`, the activity, negative = toxicity is 5.14% [at 9.24 µM].

`Cc1ccc(C(=O)OCC(=O)NC2CCCCCCC2)cc1C`: the Potency entry was “inactive”. Still for that read-out and setting: in the case of `CCC(C(=O)NCc1ccccc1)n1c(Cc2cc(F)cc(F)c2)nc2ccccc21` (stereo unspecified) it was “inactive”; in that of `O=C(COc1ccc(Cl)cc1Cl)N/N=C/c1ccccn1`, “inactive”. Still for that read-out and setting: the value for `CN(Cc1ccccc1)CC(O)COc1ccc(CNCc2cc3ccccc3s2)cc1` (stereo unspecified) was 20.6 µM (active); that for `CC1CCCCC1NC(=O)/C(C#N)=C/C=C/c1ccccc1[N+](=O)[O-]` (stereo unspecified) was 4.61 µM (active). For `CCOC(=O)[C@]12CCC=C1N(CCC1=CCCCC1)C(=O)[C@H](CC(=O)NCc1ccc(C)o1)C2`, the Potency result was “inactive”. On to `CCCCN1C(=O)C(CC(=O)NCc2cccs2)CC(C(=O)N2CCOCC2)=C1C` (stereo unspecified), for which the Potency result was “inactive”. Still for that read-out and setting: the value for `O=C(NCCC1CCCCN1S(=O)(=O)c1cccs1)C(=O)Nc1ccc(F)cc1F` (stereo unspecified) was 14.6 µM (active); that for `CC(=O)NC(c1ccccc1)c1nc(-c2ccccc2C)cs1` (stereo unspecified) was “inactive”; that for `CC(=O)C[C@@H]1OC[C@H](C)N1S(=O)(=O)c1ccc(C)cc1` was “inactive”. Same read-out and setting: the value for `COC(=O)[C@]12CCCCC=C1N(Cc1ccc3c(c1)OCO3)C(=O)[C@H](CC(=O)NCc1cccs1)C2` was “inactive”; that for `CC(=O)c1nn(-c2ccccc2)c(=Nc2ccccc2)cc1C` was “inactive”. On the same count and under the same terms, in the case of `CCn1cc(CN2CCC(C(=O)Nc3cccc(-c4cccc(Cl)c4)c3)CC2)cn1` it was 18.4 µM (active); in that of `COc1ccc(-c2nnc(-c3ccc4ccccc4c3)o2)cc1`, “inactive”; in that of `O=C1C(=O)N(CC2COc3ccccc3O2)c2ccccc21` (stereo unspecified), “inactive”.

On to `Cc1ccc(S(=O)(=O)N2CCOCC2)cc1NC(=O)c1ccncc1`, for which the Potency result is “inactive”. Same read-out and setting: the value for `COc1ccc(Nc2cc(Sc3ccc(OC)cc3)ncn2)cc1` was “inactive”; that for `O=C(Cn1c(NCCO)nc2ccccc21)c1ccc(Cl)cc1Cl` was 20.6 µM (active). Regarding `CC(C)C[C@H]1CNC(=S)N1C[C@H]1CCCN1C[C@H](Cc1ccc(O)cc1)N1C[C@H](Cc2ccc(O)cc2)N(CC2CCCCC2)C1=S`, the Potency was 14.6 µM (active). The same measure, in the same setting: in the case of `NC(c1ccccc1)c1csc(NC(=O)Nc2cccc(C(F)(F)F)c2)n1` (stereo unspecified) it was “inactive”; in that of `Cc1cc(C)nc(NS(=O)(=O)c2ccc(N3C(=O)C4CCCCC4C3=O)cc2)n1` (stereo unspecified), “inactive”.

For the molecule `CCCOc1ccccc1-c1nc(SCCC(=O)O)n[nH]1`, the Potency entry was “inactive”. On the same count and under the same terms, in the case of `CC(=O)c1cc(CN2CCC(C(=O)Nc3cccc(-c4cscn4)c3)CC2)cs1` it was “inactive”.

Turning to `CN(C)CCOc1ccc(Cl)cc1C(C)(C)C`, the Potency entry was “inactive”. Same read-out and setting: in the case of `Cc1[nH]c(=O)c(C(=O)/C=C/c2ccccc2)c2c1CCCC2` it was 3.98 µM (active); in that of `CSc1ncnc2c1ncn2CCCNCC(C)c1ccccc1` (stereo unspecified), “inactive”; in that of `Cc1ccc(-c2ccc(CN3C(C)C(=O)N(Cc4cn(CCC5OCCCO5)nn4)CCS3(=O)=O)cc2)cc1` (stereo unspecified), “inactive”. The same measure, in the same setting: the value for `Brc1ccc2nc(-c3ccccc3)c(Cc3ccccc3)n2c1` was “inactive”.

With `O=c1[nH]c(N2CCN(Cc3ccc4c(c3)OCO4)CC2)nc2c1CCCC2`, the Potency result is “inactive”. Same read-out and setting: in the case of `CC1(C(=O)NS(=O)(=O)c2ccc3ccccc3c2)CCN1C(=O)C1(c2ccc(Cl)cc2)CCC1` (stereo unspecified) it was “inactive”; in that of `Cc1noc(C)c1NC(=O)N(C)C[C@@H]1Oc2cc(Br)ccc2S(=O)(=O)N([C@@H](C)CO)C[C@H]1C`, “inactive”; in that of `Fc1ccc2[nH]c3c(N4CCN(Cc5ccc6c(c5)OCO6)CC4)ncnc3c2c1`, 23.1 µM (active).

As to `OCCc1ccc(NCCc2ccco2)cc1`, the Potency entry is “inactive”. As to `CC1(C(=O)Nc2cccc3c2CCCC3)CCN1C(=O)C1(c2ccccc2)CC1` (stereo unspecified), the Potency entry was “inactive”. Regarding `CC(C)/C=N/NC(=O)c1cc(Br)ccc1O`, the Potency result is “inactive”.

Regarding `CCC1NC(=O)c2cccnc2-n2c1nc1ccc(C)cc1c2=O` (stereo unspecified), the Potency entry is “inactive”. The same measure, in the same setting: the value for `CCOc1ccc(CCN2C(=O)C(=O)N([C@@H](CC(C)C)CN3CCC[C@H]3CN3C(=O)C(=O)NC[C@@H]3Cc3ccccc3)C[C@@H]2CC(C)C)cc1` was “inactive”; that for `Cc1ccc(Cc2c(-c3ccccc3)nc3ccc(Cl)cn23)cc1` was “inactive”; that for `CC1(C(=O)NCc2ccccc2)CN(S(C)(=O)=O)CC(=O)N1CC(F)(F)F` (stereo unspecified) was “inactive”. Consider `CC1=C(C)CC(C(=O)NNC(=O)c2ccccc2O)C(C(=O)O)C1` (stereo unspecified), for which the Potency entry was “inactive”. Regarding `O=[N+]([O-])c1ccc(C=NN=Cc2ccc([N+](=O)[O-])cc2)cc1`, the Potency result is “inactive”. The same measure, in the same setting: in the case of `Cc1ccc2nc(N(CCN(C)C)C(=O)C3=COCCO3)sc2c1` it was “inactive”; in that of `COc1cc(C)c(CN2CCN(C(=O)CCC(=O)c3ccc(C)s3)CC2)cc1OC`, “inactive”; in that of `CN(C)c1nc(=Nc2cccc(Cl)c2)ss1`, “inactive”. Same read-out and setting: in the case of `N#Cc1c(NC(=O)CCCl)sc2c1CCCCC2` it was 23.1 µM (active); in that of `COc1ccc(C(=O)Nc2ccccc2C(=O)N2CCN(c3ccccc3)CC2)cc1`, “inactive”; in that of `CCCC(=O)Nc1ccc2c(c1)nc1n2CCSC1`, “inactive”. In the case of `CC(C)C[C@H](NC(=O)Nc1cccc(C(F)(F)F)c1)C(=O)O`, the Potency entry is “inactive”. The same measure, in the same setting: in the case of `Cc1cccc(-n2cc(CN3CCN(C(=O)c4ncn[nH]4)CC3)c(-c3cccc(F)c3)n2)c1` it was “inactive”; in that of `Cc1nc(N=C(N)N)nc2c(C)cccc12`, 32.6 µM (active).

In the case of `CSc1ccccc1-c1nnc(-c2ccc(Cl)cc2)o1`, the activity, negative = toxicity was -1.6% [at 9.24 µM]. As for `CC1=C(C(=O)N(C)C)CC(CC(=O)NCCc2ccccn2)C(=O)N1CCC1=CCCCC1` (stereo unspecified), the Potency entry is “inactive”. Still for that read-out and setting: the value for `COc1ccc(-c2ccc(CN3C(C(C)C)C(=O)N(Cc4cn(CC5CCCCC5)nn4)CCS3(=O)=O)cc2)cn1` (stereo unspecified) was “inactive”; that for `CC1Cc2[nH][nH]c(=O)c2C(C2CCCC2)O1` (stereo unspecified) was “inactive”. As to `CCc1nc2ccc(C(=O)N(C)Cc3ccco3)cn2c1N(C)C(=O)Cc1ccccc1`, the Potency result was “inactive”.

As to `COCCNC(=O)C1CCCN(Cc2ccccc2Cl)CC1` (stereo unspecified), the Potency result was “inactive”. With `COC(=O)[C@H](CCSC)NC(=O)Nc1ccc(OC)cc1`, the Potency result was “inactive”. The same measure, in the same setting: in the case of `COc1cc(CN2CCC(n3nccc3NC(=O)CCCc3ccccc3)CC2)ccc1O` it was “inactive”; in that of `O=C(CCc1ccccc1)NNc1ccc(F)cc1`, 2.31 µM (active); in that of `CC1(C(=O)NS(=O)(=O)c2ccccc2)CCN1C(=O)C1CCCCC1` (stereo unspecified), “inactive”. Take `CC1(Cc2ccccc2C#N)C(=O)Nc2ccc(-c3ccc4[nH]ccc4c3)cc21` (stereo unspecified): the Potency was 1.64 µM (active). Regarding `CCOc1ccc(CCN2C(=O)c3cccnc3C2=O)cc1OCC`, the Potency result is “inactive”. Same read-out and setting: in the case of `CCCNC(=O)c1cc(C2CCCCN2S(=O)(=O)c2cn(C)cn2)on1` (stereo unspecified) it was “inactive”. The same measure, in the same setting: the value for `COc1cc(-c2nnc(NC(=O)CS(=O)(=O)c3ccc(Cl)cc3)o2)cc(OC)c1OC` was “inactive”; that for `N#CCSc1ccccc1NC(=O)CN1C(=O)NC(CCc2ccccc2)C1=O` (stereo unspecified) was “inactive”; that for `Cc1cccc(N(Cc2ccccc2)C(=O)c2ccccc2F)c1` was “inactive”.

As for `CC(=O)Nc1ccc(CNc2nc(NCCN(C)C)nc3cc(-c4ccccc4)sc23)cc1`, the Potency was 20.6 µM (active). Still for that read-out and setting: in the case of `CCCNC(=O)C1(C)CCN(C(=O)c2cc(F)ccc2C)C1` (stereo unspecified) it was “inactive”. On the same count and under the same terms, in the case of `CCOc1ccccc1CNS(=O)(=O)c1cc(-c2cc(C)no2)ccc1C` it was “inactive”; in that of `CC(C)Nc1ncnc2c1ncn2[C@H]1CN(Cc2ccncc2)C[C@@H](CO)O1`, “inactive”. On the same count and under the same terms, the value for `COc1ccc(-c2nnc(SC(=O)N3c4ccccc4Sc4ccccc43)o2)cc1` was 11.2 µM (active). As for `O=C(O)CC1=C(Nc2ccccc2)C(=O)N(c2ccccc2)C1c1ccc(Cl)cc1` (stereo unspecified), the Potency result is “inactive”. The same measure, in the same setting: the value for `COCCCNC(=O)c1ccc(-c2c(C)noc2C)c2ccoc12` was “inactive”; that for `Cc1ccc(-c2nc3ccc(Cl)cn3c2Cc2ccccc2)cc1` was “inactive”. On the same count and under the same terms, the value for `Cc1cc(NC(=O)/C=C/C(=O)N(c2ccccc2C)C(C(=O)NC2CCCC2)c2ccc(F)cc2)no1` (stereo unspecified) was 10 µM (active). Same read-out and setting: in the case of `Clc1ccc(-c2cccc3nccn23)cc1` it was “inactive”. For the molecule `CCCc1nc2ccccc2n1C(C)C(=O)NC(C)(C)C` (stereo unspecified), the Potency result is “inactive”. Turning to `Cc1cccc2cc3c(N)c(C(=O)N4CCCc5ccccc54)sc3nc12`, the Potency was 2.31 µM (active). The same measure, in the same setting: the value for `COc1ccc(S(=O)(=O)N2CCC(C(=O)NCc3ccco3)CC2)cc1C` was “inactive”; that for `Cc1[nH]c2ccccc2c1C(=O)CSCC(=O)O` was “inactive”; that for `O=C(Nc1ccon1)c1nc[nH]c1C(=O)NCc1ccccc1` was 2.59 µM (active).

These data come from PubChem BioAssay AID686971 (National Center for Advancing Translational Sciences (NCATS), 2013).
